Reference: PubChem BioAssay (NCATS)
Results filed as inconclusive are left out. Activity calls are given as the source filed them. The call rests on the fitted dose curve; in most records, active means well fitted inhibition curve with a large enough effect; inconclusive means small, poorly fitted or top-dose-only effect; inactive means no such curve, though single readings can be large or run the other way.

System: Zika virus NS2B-NS3 protease (linked)
Assay: 384 well plate NINDS AMC confirmatory qHTS for Zika virus inhibitors (AID 1347163); further: nearly all actives have a fitted effect of over 50% in size
Conditions: Recombinant NS2B-NS3 protease, Ac-VKTGKR-AMC fluorescence; series mostly up to 100 µM
Text: Description: Assay Submitters (PI): Avindra Nath, Ph.D., National Institute of Neurological Disorders and Stroke (NINDS), Bethesda, MD Radhakrishnan Padmanabhan, Ph.D., Georgetown University (GU), Washington D.C. Zika Virus causes congenital defects, including microcephaly and is associated with Guillain-Barre syndrome, eningoencephalitis and myelitis in infected adult. […] Using a target-based approach, we hope to establish a screening paradigm to uncover novel, cell-active NS2B-NS3 protease (Zika Virus) specific inhibitors from NCATS' collection of small molecules using qHTS. […] Four assay panel was created to identify potential Zika Virus inhibitors. Namely, (1) GU unlinked NS2B-NS3 AMC tagged protease qHTS, (2) GU unlinked NS2B-NS3 Rhodamine tagged protease qHTS, (3) NINDS linked NS2B-NS3 AMC tagged protease qHTS, (4) NINDS linked NS2B-NS3 Rhodamine tagged protease qHTS. Active compounds are validated using a secondary assay in 384 well plate format. Early Translation Branch (ETB) National Center for Advancing Translational Sciences (NCATS), Rockville, MD National Institute of Health (NIH), Bethesda, Maryland
384-well NINDS AMC Assay The protease was diluted to 7.5 nM, 40.9 nM, or 82 nM in assay buffer and dispensed into a 96-well PCR plate (Applied Biosystems); 20 or 22 microL was transferred to a black 384-well assay plate (final protease concentration of 5 nM, 30 nM, or 60 nM, respectively). Compounds (3 microL, 1 microM - 10 mM, DMSO) were diluted and transferred to the assay plate (final concentrations ranged from 100 nM to 1 mM). Compounds were incubated with protease for ~15 minutes. The substrate, Ac-VKTGKR-AMC (Genscript), was dissolved in DMSO to a concentration of 6 mM and further diluted into assay buffer to a working concentration of 180 microM, then dispensed into a 384-well preparation plate (Eppendorf). A multichannel repeat pipettor was used to add 3 or 5 microL of substrate to the assay plate to give a final concentration of 30 microM. The plate was incubated in the dark at room temperature. After 25 minutes, the fluorescence intensity (excitation: 355 nm, emission: 460 nm) was measured and normalized to no-enzyme and no-inhibitor controls. Aprotinin39 (VWR) was used as an intraplate control.
Potency means the concentration at half of the fitted maximal effect.

| SMILES | Potency |
| --- | --- |
| CC#C[C@@H](CC(=O)O)c1ccc(OCc2cccc(-c3ccc(C(F)(F)F)cc3)c2)cc1 | inactive |
| CC(O)(C(=O)O)C1CCC2(C)C1CCC1(C)C2CCC2C3(C)CCC(O)C(C)(COC4OC(CO)C(O)C(O)C4O)C3CCC21C (centres undefined) | 39.8 µM (active) |
| N#Cc1ccc(N2N=C3c4ccc(C(=O)O)cc4CC[C@@H]3[C@@H]2C2CCCC2)cc1Cl | inactive |
| Oc1cccc(-c2c3nc(c(-c4cccc(O)c4)c4ccc([nH]4)c(-c4cccc(O)c4)c4nc(c(-c5cccc(O)c5)c5ccc2[nH]5)CC4)C=C3)c1 | 3.16 µM (active) |
| O=C(O)c1ccc(S(=O)(=O)N(Cc2ccc(OC(F)(F)F)cc2)c2ncc(C(F)(F)F)cc2Cl)cc1 | 2.51 µM (active) |
| O=C(O)c1cc(N(Cc2ccc(C3CCCCC3)cc2)C(=O)c2ccc(Oc3ccccc3)cc2)ccc1O | 1.41 µM (active) |
| O=C(Nc1ccc(-c2ccc(Cl)c(Cl)c2)cc1)C1=C(O)c2ccccc2S(=O)(=O)N1 | inactive |
| CC(C)(C)Sc1c(CC(C)(C)C(=O)O)n(Cc2ccc(Cl)cc2)c2ccc(OCc3ccc4ccccc4n3)cc12 | 14.1 µM (active) |
| O=C(O)c1ccc(N2C(=O)/C(=C/c3ccc(-c4ccc([N+](=O)[O-])cc4)o3)C=C2c2ccccc2)cc1 | 22.4 µM (active) |
| Cc1noc(-c2ccc(-c3ccc(CC(=O)O)cc3)cc2)c1NC(=O)O[C@H](C)c1ccccc1Cl | 20 µM (active) |
| CC#C[C@@H](CC(=O)O)c1ccc(OCc2ccc(CN3CCC4(C=Cc5ccccc54)CC3)s2)cc1 | 5.01 µM (active) |
| O=C(O)c1cccc(-c2ccc(-c3cn(C(=O)N4CCCCC4Cc4ccccc4)nn3)cc2)c1 (centres undefined) | inactive |
| O=C(Nc1ccc(/C=C/c2ccc(NC(=O)c3cc(S(=O)(=O)O)c4cccnc4c3O)cc2S(=O)(=O)O)c(S(=O)(=O)O)c1)c1cc(S(=O)(=O)O)c2cccnc2c1O | 44.7 µM (active) |
| COc1ccc(-c2ccccc2)cc1NS(=O)(=O)c1cc(Cl)cc(Cl)c1O | 4.47 µM (active) |
